Screening results (PubChem)
Compounds with a hit are over-represented: about 11% of the library has one in this group of screens.
3T3 cytotox = Cytotoxic Profiling in NIH 3T3 Cell Line of Diverse Libraries Using Quantitative High-Throughput Screening; NIH 3T3 viability, CellTiter-Glo ATP luminescence, 48-72 h; Potency, µM (titrated, usually from 96.7 µM), for the others: top-dose activity change, negative = cytotoxicity, actives largely listed as inhibitors; 94,000 tested, 4.3% active; note: nearly all actives have a fitted effect of over 55% in size
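NIH 3T3 cells at 400 cells/well received 23 nL of compound by pintool and were incubated 48 or 72 h at 37 °C. Viability was read as ATP-coupled CellTiter-Glo luminescence.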
FLuc inh = Firefly luciferase inhibition profiling of diverse chemical library using quantitative high-throughput screening; 76,000 tested, 2.5% active; Potency, µM (titrated, usually from 115 µM), most hits filed as inhibitors; AID 1347043, 2019; purified P. pyralis luciferase, luminescence, biochemical; note: nearly all actives have a fitted effect of over 65% in size
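Cell-free enzyme assay, 10nM P. pyralis luciferase, luciferin and ATP each at 10uM. Inhibition profiled over a 6-point titration, read as luminescence.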
HEK293 tox = Cytotoxic Profiling in HEK 293 Cell Line of Diverse Libraries Using Quantitative High-Throughput Screening; HEK 293 viability, ATP luminescence (CellTiter-Glo), 48-72 h; Potency, µM (highest dose often 115 µM), for the others: at the top dose activity change, negative = cytotoxicity, most hits filed as inhibitors; 94,000 tested, 6.6% active; note: nearly all actives have a fitted effect of over 60% in size
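CellTiter-Glo luminescence (cellular ATP) was read after 48 or 72 hr of compound exposure at 37 degree Celsius. Cells were HEK 293 plated at 250 cells/well.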
NPR1 antag = Natriuretic polypeptide receptor (hNpr1) antagonism - Primary qHTS; HEK293 hNpr1 GloSensor cGMP, ANP-stimulated luminescence; Potency, µM (series often up to 46.3 µM), without a hit: at the highest dose activity change, negative = inhibition, usual class: inhibitors; 76,000 tested, 1.6% active; calls by dose curve; note: nearly all actives have a fitted effect of over 60% in size
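HEK293 cells stably expressing human Npr1 and cGMP GloSensor pGS-40F, loaded 2 h with 2% GloSensor reagent, given compound 30 min at room temperature. Luminescence read before and 20 min after 0.1 nM hNppA.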
Starred values were filed as active, the others as inactive; i = inactive; ? = inconclusive; · = no result given; [ ] = remark or other dose. Unless noted, calls come from the whole dose curve; as a rule, active = well fitted curve in the direction sought with a large enough effect; inconclusive = small, poorly fitted or top-dose-only effect, or another doubt; inactive = no such curve, though single readings can be large; an effect the other way counts as inactive or inconclusive. % is set by controls: 0 for no effect and ±100 for the full control effect; potency is the fitted concentration of half-maximal effect.

SMILES | 3T3 cytotox | FLuc inh | HEK293 tox | NPR1 antag
CN1CCN(c2ccc3ncc(Nc4ccc(OC(F)(F)F)cc4)n3n2)CC1 | 35.5µM* | i | 50.1µM* | -20.1%[70.6 µM]
CC(C)C1=NOC2(CCCN(CC3CCCC3)C2)C1 (stereo not drawn) | -1.7%[138 µM] | · | 3.8%[172 µM] | ·
O=C(Nc1ncc(-c2cccc(F)c2)c2c1OCC2)c1ccc(F)c(Cl)c1 | ? | i | 35.5µM* | -12.9%[70.6 µM]
CCOCC(=O)N1CCC(C2CCNC2)CC1 (stereo not drawn) | -0.9% | i | 0.8% | 8.9%
O=C(C1CCC1)N1CCC2(CC1)CC(N1CCCCC1)CCO2 (stereo not drawn) | 0.5% | · | -3.0% | ·
Cc1nn(-c2ccccc2)c2c1C(C(C)C)N(C1CCN(C(=O)c3ccccc3F)C1)C2=O (stereo not drawn) | ? | · | 79.4µM* | ·
CCc1nc2c(c(-c3ccc(O)cc3)n1)CCN(C(=O)c1ccc(C)cc1)CC2 | -2.1% | · | i | ·
COc1ccc(C(=O)N[C@@H]2CN(Cc3ccccc3)C[C@H]2CN(C)C)cn1 | 31.6µM* | · | ? | ·
Cc1noc([C@@H]2CNC[C@H]2C(=O)N(C)Cc2ccc(N3CCOCC3)cc2)n1 | -1.8% | i | ? | 1.7%
CCN1c2cc(C(=O)Nc3ccccc3)ccc2C(=O)N2CCCCCC21 (stereo not drawn) | ? | i | 39.8µM* | -3.3%
CNC(=O)c1cccc(-c2cnc(Nc3ccc(F)c(Cl)c3)c3c2CCO3)c1 | ? | 10µM* | 28.2µM* | -22.6%[70.6 µM]
Cc1ccc(-c2cc(-c3cccnc3)c3cncn3c2)cn1 | 39.8µM* | i | ? | -13.7%[70.6 µM]
Cc1nn(-c2ccccc2)c2c1C(C(C)C)N(C1CCN(C(=O)C(C)(C)C)C1)C2=O (stereo not drawn) | ? | · | 89.1µM* | ·
COc1ccc(-c2cc(-c3cccnc3)cn3cncc23)cc1 | 39.8µM* | i | ? | -18.3%[70.6 µM]
O=C(Cn1nc2c(cc1=O)CCCC2)NC1CC1 | -1.5% | i | -15.3% | -2.2%
COC(=O)C1=C(C)N(Cc2cc(F)cc(F)c2)C(=O)CC1c1ccccc1Cl (stereo not drawn) | -24.8% | i | ? | 1.7%
O=C1NC(C(=O)N2CCN(Cc3ccccc3)CC2)CN1Cc1ccccc1 (stereo not drawn) | 2.6% | i | i | 14.8%
COc1ccc(-c2cc(N3CCCN(C(=O)Cc4ccc(Cl)cc4)CC3)n[nH]2)cc1 | ? | i | 44.7µM* | -25.8%
COc1ccccc1-c1cccc(C(=O)N2CCN(C(=O)c3ccccc3C)CC2)c1 | 35.5µM* | · | 31.6µM* | ·
Clc1ccccc1CN1CC[C@H](c2nnc(-c3ccccc3)o2)C1 | -24.6%[174 µM] | i | -18.1%[172 µM] | -2.2%[70.6 µM]
COc1ccccc1Nc1ccnc(N2CCC(NC(=O)C3CC3)CC2)n1 | -28.4% | · | -21.7% | ·
COCc1ccc2c(c1)c(OC(C)(C)C(=O)NCc1ccncc1)nn2Cc1cccc(OC)c1 | 10µM* | i | ? | 3.8%
O=C(NCc1ccco1)c1ccc(-c2ccc(N3CCCCCC3)nc2)cc1 | ? | ? | 39.8µM* | -20.2%
Cc1cc(F)ccc1OCC(=O)c1ccc2c(c1)N(C(C)C(=O)N1CCCCC1)C(=O)CO2 (stereo not drawn) | ? | ? | 50.1µM* | -4.0%
O=C1CC2(CCN(C(=O)C3CCCN(C(=O)Nc4ccc(Cl)cc4)C3)CC2)Oc2ccccc2N1 (stereo not drawn) | ? | · | 22.4µM* | ·
SMILES | 3T3 cytotox | FLuc inh | HEK293 tox | NPR1 antag
COc1ccc(-c2cc(-c3cccnc3OC)cn3cncc23)cc1 | 35.5µM* | i | ? | -19.8%[70.6 µM]
COc1ccc(-c2ccc3ncc(Nc4cccc(F)c4)n3n2)cc1OC | ? | i | 63.1µM* | 4.4%[70.6 µM]
CN1C(=O)C2(CCCN(c3ncnc4[nH]ccc34)C2)c2ccccc21 (stereo not drawn) | -29.6% | i | -23.3% | 3.5%
O=C(NCc1cccs1)c1ccc2nnc(-c3cccnc3)n2c1 | -25.6%[138 µM] | · | -5.6%[172 µM] | ·
COc1ccc(-c2cc(C(=O)NCc3cccc(C(F)(F)F)c3)c3cnn(C)c3n2)cc1 | 31.6µM* | · | 35.5µM* | ·
COCCNc1nc(-c2c(C)noc2C)cc2cc(C(C)C)oc12 | ? | i | 70.8µM* | 1.7%[70.6 µM]
Cc1ccc(C2=NC3(CCN(C(=O)c4ccc(C)c(C)c4)CC3)ON2)cc1 | -6.6% | ? | ? | -2.8%
COc1ccc2c(c1)CCN=C2C[C@H]1CN(C(=O)C2CC2)CC[C@H]1CC(=O)O | i | i | 2.6%[172 µM] | 1.8%[70.6 µM]
COc1cccc(N2C(=O)NC(=NC3CCCCC3)C23CCN([S+](=O)([O-])c2c(C)noc2C)C3)c1 (stereo not drawn) | -14.4% | i | -46.4% | 0.0%
COCCNC(=O)C[C@@H]1C[C@H]2O[C@H](CNCc3ccccc3Cl)[C@@H](O)[C@H]2O1 | i | i | i | 2.5%[70.6 µM]
CCOc1ccc(CC(=O)NC2CCN(c3cc(-c4ccc(OC)cc4)[nH]n3)CC2)cc1 | ? | i | ? | 0.0%
CCc1nc2c(c(-c3ccc(Cl)cc3)n1)CN(Cc1cccc3ccccc13)CC2 | 31.6µM* | i | 79.4µM* | 0.4%
Cc1ccc(S(=O)(=O)N2[C@@H]3CC[C@H]2CC(NC(=O)c2ccncc2)C3)cc1 (stereo partly drawn) | -13.6% | i | 0.1% | 3.0%
O=C1CC2(CCN(Cc3ccc(F)cc3)CC2)Oc2ccccc2N1c1ccccc1 | ? | i | 50.1µM* | 0.0%
COc1ccc(-c2noc(CCCC(=O)N3CCCn4nc(-c5ccc(F)cc5)cc4C3)n2)cc1OC | ? | · | 31.6µM* | ·
COc1ccccc1C(=O)N1CC(Oc2ccc(-c3noc(-c4ccncc4)n3)cc2)C1 | 35.5µM* | · | ? | ·
CCN1CCCN(S(C)(=O)=O)CC12CCOCC2 | -6.6% | i | -10.1% | 0.3%
COc1ccc2[nH]c3c(c2c1)CCNC31CCN(C(=O)c2sccc2C)CC1 | -30.7% | i | ? | ?
Cc1ccc(-c2cc(N3CCCN(C(=O)c4sccc4C)CC3)n[nH]2)cc1C | ? | ? | ? | -20.0%
CC(=O)NCCNC(=O)c1ccc(-c2cccc(C(F)(F)F)c2)cc1 | -27.6% | · | ? | ·
O=C(NCc1ccc(F)cc1)C1CCCN(c2nccc(Nc3ccccc3F)n2)C1 (stereo not drawn) | 28.2µM* | · | ? | ·
COC[C@@H]1OC[C@@]2(C)C3CC[C@@H](O)[C@@H](CC(=O)N4CCC(C)CC4)[C@]3(C)CC[C@H]2O1 (stereo partly drawn) | -15.7%[174 µM] | i | -1.9%[172 µM] | 2.1%[70.6 µM]
COc1ccc(Cn2c(C3CCN(C(=O)c4ccc(C)cc4)CC3)n[nH]c2=O)cc1 | -18.7% | i | -2.9% | -0.5%
CN1Cc2c(cc(N3CCOCC3)nc2-c2cccc(N[S+](C)(=O)[O-])c2)C1=O | 14.1µM* | i | ? | 6.8%[70.6 µM]
C[S+](=O)([O-])N1Cc2ccccc2OC2(CCN(C(=O)Cc3ccc(O)cc3)CC2)C1 | -5.2% | · | i | ·
O=C(c1cccs1)N1CCCN(c2cc(-c3ccc(Cl)cc3)[nH]n2)CC1 | ? | ? | 44.7µM* | ?
CCOc1ccc(NC(=O)c2ccc3c(c2)N(CC)C2CCCCN2C3=O)cc1 (stereo not drawn) | 22.4µM* | i | 31.6µM* | -8.7%
